Bioassay records from PubChem.
Compounds with a hit are over-represented: about 11% of the library has one in this group of screens.
Pf growth 96h: Primary qHTS for delayed death inhibitors of the malarial parasite plastid, 96 hour incubation; AID 504834, 2011; P. falciparum luciferase reporter growth, 96 h; Potency, µM (highest dose often 28.7 µM), usual class: inhibitors; actives 6.9% (n = 320,000)
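Compounds incubated with erythrocytes infected by luciferase-expressing P. falciparum (2% hematocrit, 0.05% parasitemia final) for 96 hours, 37 C in 5% CO2. Growth inhibition scored as decreased luciferase luminescence.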
Sm TGR inh: qHTS Assay for the Inhibitors of Schistosoma Mansoni Peroxiredoxins; Schistosoma mansoni thioredoxin glutathione reductase (TGR), Q962Y6; Potency, µM (titrated, usually from 114 µM), usual class: inhibitors; purified TGR, DTNB reduction, TNB absorbance 405 nm; actives 3% (n = 360,000); further: nearly all actives have a fitted effect of over 60% in size
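TGR 20 nM + NADPH 100 uM (dispensed conc.), cpd preinc 15 min RT; start with NADPH (500 uM addition) then DTNB (15 mM addition). Kinetic TNB absorbance, 405 nm filter. Four-parameter Hill fit across titration.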
Pf growth 48h: Primary qHTS for delayed death inhibitors of the malarial parasite plastid, 48 hour incubation; P. falciparum luciferase growth in erythrocytes, 48 h; Potency, µM (top dose mostly 28.7 µM), hits mostly inhibitors; actives 5.9% (n = 310,000); AID 504832, 2011
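In quantitative HTS format, infected erythrocytes bearing luciferase-reporter parasites were treated for a single generation at 37 C. Luminescence after adding detection reagent served as the growth measure.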
AMA1-RON2 inh: qHTS for Inhibitors of AMA1-RON; Towards Development of Antimalarial Drug Lead: Primary Screen; Plasmodium falciparum AMA1 (3D7) - RON2 peptide interaction; AlphaScreen AMA1-biotinylated RON2 peptide binding; Potency, µM (highest dose often 58.2 µM), actives largely listed as inhibitors; actives 0.2% (n = 360,000); AID 720542, 2013; further: nearly all actives have a fitted effect of over 45% in size
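AMA1 (3D7) with his tag at 25 nM final met compounds first, then biotinylated RON2 peptide at 25 nM; detection used donor plus acceptor beads, 10 µg/mL apiece, read by AlphaScreen after 30 min at room temperature.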
NS1 function inh: qHTS Assay for Inhibitors of Influenza NS1 Protein Function | Potency, µM (titrated, usually from 46.1 µM) | actives 0.4% (n = 270,000); calls by dose curve; further: actives are rising curves; nearly all actives have a fitted effect of over 50% in size
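In this qHTS, NS1 from influenza A is expressed in budding yeast, where it slows growth. Cells are switched from glucose to 2% galactose medium (pH 6.0, -URA), treated with compound, and growth recovery is read at OD600.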
Of the large screens only hits and unclear results are named; the others gave an inactive call. Unless noted, the call rests on the fitted dose curve; in most records, active means well fitted curve in the direction sought with a large enough effect; inconclusive means small, poorly fitted or top-dose-only effect, or another doubt; inactive means no such curve, though single readings can be large; an effect the other way counts as inactive or inconclusive.

COC(=O)c1ccc2c(=O)n(CCCCCC(=O)N3CCN(c4cc(Cl)ccc4C)CC3)c(=O)[nH]c2c1	none (no result: Pf growth 96h, Pf growth 48h, AMA1-RON2 inh, NS1 function inh)
COc1ccc(NC(=O)c2ccc(C(=O)Nc3ccc(OC)cc3OC)cc2)c(OC)c1	Pf growth 96h inconclusive (no result: NS1 function inh)
O=C(Nc1cccc(-c2cn3cccnc3n2)c1)c1ccc2c(c1)OCO2	Pf growth 96h 1.3µM
CCn1c(CNC(=O)C23CC4CC(CC(C4)C2)C3)nnc1SCC(=O)Nc1ccccc1	none (no result: Pf growth 96h, Pf growth 48h, AMA1-RON2 inh, NS1 function inh)
CC(C)(Oc1ccc(Br)cc1)C(=O)Nc1cc(-c2nc3ccccc3[nH]2)ccc1Cl	none (no result: Pf growth 96h, Pf growth 48h, AMA1-RON2 inh, NS1 function inh)
CCN(CC)c1ccc(N=Cc2ccc([N+](=O)[O-])o2)cc1	Pf growth 96h 2.9µM, Sm TGR inh 35µM, Pf growth 48h 1.7µM, AMA1-RON2 inh inconclusive
CCOC(=O)c1ccccc1NC(=O)CSc1ccc(-c2cccs2)nn1	none (no result: Pf growth 96h, Pf growth 48h, AMA1-RON2 inh, NS1 function inh)
O=C(N/N=C/c1cc(Br)c(O)c(Br)c1O)c1cccnc1	Sm TGR inh inconclusive, Pf growth 48h 10.4µM
O=C(Cn1ncc2c3ccccc3n(Cc3ccccc3)c2c1=O)NC1CCCC1	none
O=C(c1ccc2c3c(cccc13)CC2)C1CCCN(C(=O)c2ccc[n+]([O-])c2)C1 (centres undefined)	Pf growth 96h inconclusive
CC(C)c1nc2c(c(=O)c3ccccc3n2C)c(=O)n1CCc1ccccc1	Pf growth 96h 4.7µM, Pf growth 48h inconclusive
Cn1cccc1/C=N/NC(=O)c1sc2cc(Cl)ccc2c1Cl	Pf growth 96h 2.3µM (no result: AMA1-RON2 inh)
CC(C)NC(=O)C1(C)CCN1C(=O)c1c(F)cccc1F (centres undefined)	none (no result: Pf growth 96h, Sm TGR inh, Pf growth 48h, NS1 function inh)
CC(=O)Nc1ccc(S(=O)(=O)NC2(C(F)(F)F)C(=O)Nc3c2c(=O)[nH]c(=O)n3-c2ccc(C)cc2)cc1 (centres undefined)	none (no result: Pf growth 96h, Pf growth 48h, AMA1-RON2 inh, NS1 function inh)
Cc1ccccc1N(CC(=O)NC1CCCC1)C(=O)c1oc(C(C)(C)C)cc1C	Pf growth 96h inconclusive, Pf growth 48h 11.7µM
COCCNc1ncnc2onc(-c3ccc(F)cc3)c12	none (no result: Pf growth 96h, Pf growth 48h, AMA1-RON2 inh, NS1 function inh)
COc1ccc(CCn2c(C(C)C)nc3oc4ccccc4c(=O)c3c2=O)cc1	Pf growth 96h 6.6µM, Pf growth 48h 8.3µM
N#Cc1nc(COc2ccccc2Cl)oc1NCc1cccnc1	Sm TGR inh 7.08µM, NS1 function inh inconclusive
O=C(CN1CCC(n2nnc3cc(C(F)(F)F)ccc32)CC1)NNC(=O)c1ccco1	Pf growth 96h inconclusive
COc1ccccc1S(=O)Cc1ccc(C(=O)NCc2ccccc2Cl)o1 (centres undefined)	Sm TGR inh 16µM (no result: Pf growth 48h)
Cn1c(=O)c2c(-c3ccc(Cl)cc3)ccnc2n(C)c1=O	none (no result: Pf growth 96h, Pf growth 48h, AMA1-RON2 inh, NS1 function inh)
COCCn1c(SCC(=O)Nc2cccnc2Cl)nc2ccccc2c1=O	none (no result: NS1 function inh)
COc1ccc(N2CCN(C(=O)CN(c3cccc(OC)c3)S(=O)(=O)c3ccccc3)CC2)cc1	Pf growth 96h inconclusive, Pf growth 48h 13µM, AMA1-RON2 inh inconclusive
O=C(O)c1ccc(Nc2ccnc3cc(Cl)ccc23)cc1O	none (no result: Pf growth 96h, Sm TGR inh, Pf growth 48h, AMA1-RON2 inh)
O=C(c1cccn2c(=O)c3cc(Cl)ccc3nc12)N1CCOCC1	Pf growth 96h 10.4µM, Pf growth 48h 13.1µM
COc1ccc(-c2nsc3c(SCc4ccccc4)ncnc23)cc1	Pf growth 96h 1.9µM
CC(C)CN(C(=O)COC(=O)CCc1c[nH]c2ccccc12)c1c(N)n(Cc2ccccc2)c(=O)[nH]c1=O	Pf growth 48h inconclusive (no result: NS1 function inh)
CCCCn1c(=N)n(CC(O)COc2ccccc2)c2ccccc21 (centres undefined)	Pf growth 96h inconclusive, Pf growth 48h 5.22µM
